PLK1 PBD inh = qHTS for Inhibitors of PLK1-PDB (polo-like kinase 1 - polo-box domain): Primary Screen | Plk1 PBD binding of FITC phosphopeptide, fluorescence polarization | Serine/threonine-protein kinase PLK1 (Homo sapiens), P53350 | AID 720504, 2013 | Potency, µM, for the others: max response, negative = inhibition, usual class: inhibitors | 360,000 compounds, 2.8% hits; further: potency means the concentration at half of the fitted maximal effect; series mostly up to about 57 µM; nearly all actives have a fitted effect of over 65% in size
Target sequence (P53350 whole entry, looked up, the tested form may be a part): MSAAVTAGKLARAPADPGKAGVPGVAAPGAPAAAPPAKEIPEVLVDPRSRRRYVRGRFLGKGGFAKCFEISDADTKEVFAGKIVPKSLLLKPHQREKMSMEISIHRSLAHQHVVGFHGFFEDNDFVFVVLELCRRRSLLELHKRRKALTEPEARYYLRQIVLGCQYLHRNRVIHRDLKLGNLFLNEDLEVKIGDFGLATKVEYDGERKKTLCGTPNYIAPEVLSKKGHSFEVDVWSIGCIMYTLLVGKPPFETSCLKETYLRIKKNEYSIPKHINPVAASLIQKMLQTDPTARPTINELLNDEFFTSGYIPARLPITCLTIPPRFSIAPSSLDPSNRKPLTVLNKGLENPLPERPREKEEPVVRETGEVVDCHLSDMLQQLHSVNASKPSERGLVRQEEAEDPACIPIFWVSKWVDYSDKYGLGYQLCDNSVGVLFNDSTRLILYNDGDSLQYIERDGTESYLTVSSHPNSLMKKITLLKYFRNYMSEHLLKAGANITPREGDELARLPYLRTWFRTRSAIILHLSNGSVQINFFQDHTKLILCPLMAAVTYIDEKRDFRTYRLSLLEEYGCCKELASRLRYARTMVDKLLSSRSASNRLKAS
CCT chaperon mod = High-Throughput Screening for Modulators of Cytosolic Chaperonin Activity. purified chaperonin ATPase assay, HTRF ADP detection, 30 min. activity change, % (concentration not given with the values), hits read low. 360,000 compounds, 0.3% hits. AID 651819, 2012; in the data active means activity change below about -30%
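Enzyme 40 or 20 nM (batch-dependent) in Tris pH 7.4/KCl/MgCl2/DTT; cpd 76 uM single point; ATP 10 uM; 30 min 37 °C; Transcreener ADP HTRF detection, 30 min RT; ratio 665/615.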
VDR inhibitor = Inhibitors of the vitamin D receptor (VDR): qHTS | 400,000 compounds, 0.93% hits | VDR-SRC2-3 peptide fluorescence polarization, 2 h | AID 504847, 2011 | Vitamin D3 receptor (Homo sapiens), P11473 | Potency, µM, for the others: max response, negative = inhibition, usual class: inhibitors; further: potency means the concentration at half of the fitted maximal effect
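FP read-out; VDR + SRC2-3 coactivator peptide; 23 nl compound by pintool; 2 h RT incubation; reagents held at 4 deg C, protected from light.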
Sfp PPTase inh = qHTS Assay for Inhibitors of Bacillus subtilis Sfp phosphopantetheinyl transferase (PPTase); Biochemical Sfp PPTase activity, qHTS; Potency, µM, inactives show largest response in the series, negative = inhibition, hits mostly inhibitors; 310,000 compounds, 3.5% hits; AID 1490, 2009;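 further: the enzyme is Sfp with the accession as filed and its product quenches rhodamine fluorescence; potency means the concentration at half of the fitted maximal effect; 0% = enzyme reaction without inhibitor and -100% = no enzyme wells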
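After 15 min at room temperature with compound, 15 nM Sfp received 5 uM rhodamine-CoA plus 12.5 uM BHQ-2-ybbR (50 mM Hepes pH 7.6, 10 mM MgCl2). Rate came from the fluorescence difference over 30 min, ex 525/em 598 nm.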
Mm-Cpn inhibitor = Inhibitors of TCP-1 ring complex (TRiC) of Methanococcus maripaludis (MmCpn): qHTS; Chaperonin Mm-Cpn (Methanococcus maripaludis); purified Mm-Cpn ATPase, ADP Transcreener TR-FRET; Potency, µM (highest dose often 76.9 µM), without a hit: at the top dose activity, negative = inhibition, most hits filed as inhibitors; 330,000 compounds, 0.031% hits; AID 504842, 2011; further: potency means the concentration at half of the fitted maximal effect; nearly all actives have a fitted effect of over 80% in size
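25 nM Mm-CPN + cpd, 10 min 37°C; + 10 uM ATP, 30 min 37°C; buffer 30 mM Tris pH 7.4, 100 mM KCl, 5 mM MgCl2, 1 mM DTT; Transcreener ADP HTRF detection 30 min RT.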
G9a inh = qHTS Assay for Inhibitors of Histone Lysine Methyltransferase G9a; Histone-lysine N-methyltransferase EHMT2 (Homo sapiens), Q96KQ7; G9a H3K9 monomethylation, AlphaScreen, 2 h; Potency, µM (doses to about 102 µM), for the others: at the top dose activity, negative = inhibition, usual class: inhibitors; 350,000 compounds, 8.8% hits; further: potency means the concentration at half of the fitted maximal effect; nearly all actives have a fitted effect of over 75% in size
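Using a bead-based AlphaScreen, monomethylated H3K9 product from 2 h room-temperature reactions (G9a 20 nM, peptide 500 nM, SAM 20 uM) was detected with 0.5 ug/mL rabbit anti-H3K9me1 antibody.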
Active calls of the source: *; ? = inconclusive; . = not tested or not shown; [ ] = remark or other dose. Hits are enriched below; roughly 10% of the tested compounds scored in any of these assays. Unless noted, the call rests on the fitted dose curve; in most records, active means well fitted curve in the direction sought with a large enough effect; inconclusive means small, poorly fitted or top-dose-only effect, or another doubt; inactive means no such curve, though single readings can be large; an effect the other way counts as inactive or inconclusive. Unless noted, on the % scale 0 is the no-effect control and ±100 the full control effect.

SMILES | PLK1 PBD inh | CCT chaperon mod | VDR inhibitor | Sfp PPTase inh | Mm-Cpn inhibitor | G9a inh
CCc1ccc2[nH]c(=O)c(C(c3nnnn3CC3CCCO3)N3CCN4CCCC4C3)cc2c1 (stereo not drawn) | -8% | -1 | -1% | 35µM* | -1% | ?
CCN(CC)c1ccc(NC(=O)CCc2nc3cccnc3n2Cc2cccs2)c(C)c1 | . | . | -8% | . | . | 8.9µM*
Cc1ccc2c(C(=O)CN3CCC4(CC3)OCCO4)c(C)[nH]c2c1 | -2% | 2 | 4% | 18% | -6% | 12%[59 µM]
O=C(O)c1ccc(N2C(=O)CC(N3CCN(c4cccc(Cl)c4)CC3)C2=O)cc1 (stereo not drawn) | -1% | -2 | 0% | -6% | -2% | 11%[0.501 µM]
C/C(N)=C(/C#N)C(=O)CSc1nnc(Nc2ccccc2)s1 | -16% | -2 | 25% | -4% | 1% | -9%
COc1ccc(/C=N\Nc2ccccc2[N+](=O)[O-])c(C(=O)O)c1OC | -15% | -2 | -6% | 12% | 0% | .
CC(C)(C)N1NC2(CCCCC2)NC1=S | ? | -2 | 2% | 22µM* | -2% | ?
O=C(Nc1ccc(Cl)cc1Cl)c1cc(S(=O)(=O)N2CCN(c3ccccc3F)CC2)ccc1F | . | . | 12% | . | . | -1%[59 µM]
CN(c1ccccc1)S(=O)(=O)c1ccc(Cl)c(C(=O)Nc2ccc(N3CCOCC3)cc2)c1 | 0% | 1 | 3% | 16% | 1% | 50µM*
O=C(O)c1sc(C(=O)O)c(-c2ccccc2)c1-c1ccccc1 | -2% | -1 | . | . | . | .
O=C(CCC1N=C2c3ccccc3N=C(SCC(=O)Nc3ccc(F)cc3)N2C1=O)NCc1cccs1 (stereo not drawn) | . | . | -4% | . | . | 4%[59 µM]
O=C(Cn1nc(-c2ccc(Cl)cc2)ccc1=O)NCc1ccccc1Cl | . | . | 17% | . | . | -4%[59 µM]
O=C(CSc1nc(-c2ccccc2)[nH]c1-c1ccccc1)Nc1ccc2c(c1)OCO2 | . | . | 9% | . | . | 22µM*
O=C(C1CCC(Cn2c(=O)c3sccc3n(Cc3cccc(F)c3)c2=O)CC1)N1CCCCC1 (stereo not drawn) | . | . | -8% | . | . | 10%[59 µM]
c1ccc(-c2nc(N3CCOCC3)c3ccccc3n2)nc1 | -8% | 2 | -6% | 14µM* | -1% | ?
Cc1ccc(CNS(=O)(=O)c2cc3[nH]c(=O)c(=O)[nH]c3cc2C)cc1 | . | . | 19% | . | . | 1%[59 µM]
COc1ccccc1Oc1nc2c(c(=O)n(Cc3ccccc3F)c(=O)n2C)n1C | -5% | 1 | 1% | 8.9µM* | -2% | ?
COc1ccccc1N1CCN(C(=O)c2nn(-c3ccc(C)cc3)c(=O)n(C)c2=O)CC1 | . | . | 11% | . | . | -2%[59 µM]
CCN1CCN(Cc2cc(=O)oc3ccc(Cl)cc23)CC1 | -8% | 0 | 8% | 3% | -1% | ?
CCCCn1cc(S(=O)(=O)c2ccccc2)c(=O)c2cc(F)c(N3CCC(C)CC3)cc21 | . | . | 3% | . | . | 12%[59 µM]
COc1ccc(C(=O)Nc2ccnn2C2CCN(Cc3ccccn3)CC2)cc1 | -17% | -35* | 0% | -2% | -1% | 50µM*
O=C(CCCn1c(=O)[nH]c2ccccc2c1=O)NCc1ccccc1Cl | . | . | 7% | . | . | 11%[59 µM]
Cc1cc(C(=O)CSc2nnc(N)s2)c(C)n1-c1c(C)n(C)n(-c2ccccc2)c1=O | -16% | -2 | 19% | -9% | 1% | 50µM*
O=C(NNc1c2ccccc2nc2ccccc12)c1ccc(Cl)cc1 | -7% | -1 | 5% | -17% | 1% | 35µM*
O=[N+]([O-])c1ccc(C2Oc3ccccc3C3CC(c4ccccc4)=NN32)s1 (stereo not drawn) | . | . | . | -15% | 1% | 10µM*
SMILES | PLK1 PBD inh | CCT chaperon mod | VDR inhibitor | Sfp PPTase inh | Mm-Cpn inhibitor | G9a inh
Cc1cccc(C(=O)N/N=C/c2ccccn2)c1 | -8% | -2 | -3% | 45µM* | 3% | 16µM*
COc1ccc(CNC(=O)CSCc2ccc(C)cc2)c(OC)c1 | . | . | 9% | . | . | -2%[59 µM]
O=C(CSc1ncccc1C(=O)O)NC1CCCCCCC1 | 27µM* | -1 | -26% | 13% | 0% | -34%
Cc1ccc(CNC(=O)CNS(=O)(=O)c2cccs2)cc1 | . | . | 10% | . | . | 11%[59 µM]
O=c1c2ccccc2cnn1Cc1ccc(Cl)c(Cl)c1 | 2% | 1 | -18% | 7% | -3% | 20%
COCCOCC(O)CN1CCN(c2ccc(C)cc2)CC1 (stereo not drawn) | -16% | -2 | -13% | 79µM* | 0% | 4.5µM*
CN1CCN(C(c2ccc(F)cc2)c2ccc3cccnc3c2O)CC1 (stereo not drawn) | ? | 0 | -17% | . | . | .
Cc1oc(C)c2c(=O)cc(-c3ccc4c(c3)OCO4)cc(OC(=O)c3ccccc3Br)c12 | . | . | -2% | . | . | 13µM*
COc1ccccc1CCNC(=O)c1ccc(-c2nc(CSc3ccc(C)cc3)c(C)o2)cc1 | . | . | 2% | . | . | -27%[59 µM]
CC1CC(C)(C)NC(=S)N1CCC(=O)N1CCc2ccccc21 (stereo not drawn) | -18% | 0 | -9% | 5% | -2% | 45µM*
Cc1ccc(NC(=O)CSc2nnc(-c3cc(C)[nH]n3)n2N)c(C)c1 | -20% | 1 | -13% | 3% | 0% | 58%[0.0925 µM]
O=C(CSc1ncnc2sc3c(c12)CCCC3)c1ccco1 | -14% | 1 | -8% | ? | -11% | 34%[59 µM]
CC(C)(C)C1CCC(N2CCN(c3ccccc3)CC2)CC1 (stereo not drawn) | -1% | 0 | 4% | 0% | -4% | .
N#Cc1ccc(S(=O)(=O)NC2CC2)cc1 | ? | -29 | -26% | ? | 4% | 7.9µM*
Cc1cc2c(c(SCC(N)=O)n1)C(=O)OC2 | 30µM* | 1 | -22% | 22% | 0% | 10%
O=C1CSC(=S)N1/N=C/c1ccc(O)c(O)c1O | 0.95µM* | 1 | ? | 3.2µM* | -4% | 1.3µM*
CCN(CC)c1ccc(/C=N/n2nnnc2N)c(O)c1 | -5% | -2 | -3% | -17% | -5% | -42%[59 µM]
CCn1c(-c2ccc3ncccc3c2)n[nH]c1=S | -1% | 2 | 9% | 16% | 0% | 10µM*
CC(=O)NC1C(=O)SC1(C)C (stereo not drawn) | . | . | . | ? | -1% | 28µM*
CC(=O)c1ccc(NC(=O)CSc2nnc(-c3ccncc3)n2-c2ccccc2)cc1 | . | . | 14% | . | . | 1%[59 µM]
CC(C)CN1CC2(CCN(C(=O)c3ccco3)CC2)C1 | . | . | -4% | -4% | . | 1%[12.7 µM]

Assay outcomes: PubChem BioAssay, National Center for Advancing Translational Sciences (NCATS)
